Assay results taken from the supplement of paper PMC8269313.
Where a name gives a salt, the structure may show the parent alone.

Tested on: 4T1
Experiment: % inhibition of 4T1 cell number vs DMSO control; higher = stronger growth inhibition
Conditions: 1 µM, 3 days
In short: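 In 96-well imaging plates whose edge wells went unused, 3000 4T1-H2B-GFP mouse breast cancer cells per well were seeded in 2% FBS medium onto plastic, denuded lung matrix, mCAF1 fibroblast-derived matrix, Matrigel (15 μg/mL) or 0.2% gelatin. Sixteen hours on, kinase inhibitors went in at 1 μM final for 3 days before formalin fixation, DAPI staining and imaging on an INCell Analyzer 2200. Counting of GFP-positive nuclei gave cell numbers, from which percent inhibition relative to control was derived.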

[1] = substrate: lung fibroblast-derived matrix
[2] = substrate: mCAF1 fibroblast-derived matrix

SMILES | % inhibition of 4T1 cell number (substrate: Matrigel) | % inhibition of 4T1 cell number (substrate: gelatin) | % inhibition of 4T1 cell number [1] | % inhibition of 4T1 cell number [2] | % inhibition of 4T1 cell number (substrate: plastic)
O=C(Nc1cc(Cl)cc2c1[nH]c1cnccc12)c1cccnc1 [IKK Inhibitor X] | 42.5% | 25.8% | -6.01% | -10% | 57.7%
COc1ccc2nc3n[nH]c(C)c3c(NCCOCCO)c2c1 | 28.3% | 44.2% | 1.01% | -1.22% | 23.2%
CS(=O)(=O)c1ccc(-c2nc(-c3ccc(F)cc3)c(-c3ccncc3)[nH]2)cc1 | 37.9% | 63% | -4.16% | 14.7% | 52.9%
COc1cc2ncnc(Nc3ccc(Cl)cc3Cl)c2cc1OC [Ste11 MAPKKK Activation Inhibitor] | 42% | 66.8% | 0.704% | -27.6% | 36.1%
O=C(Nc1ccncc1)Nc1c(Cl)cc(Cl)cc1Cl [Rho Kinase Inhibitor II] | -9.94% | -2.18% | -4.7% | -19.5% | -18.6%
Nc1nccc(-c2c(-c3ccc(F)cc3)ncn2C2CCNCC2)n1 | -17.8% | -10.4% | 11.7% | 29.5% | -59.1%
O=C1Cc2c([nH]c3ccc([N+](=O)[O-])cc23)-c2ccccc2N1 [Alsterpaullone] | 61.5% | 45.2% | -3.92% | -0.808% | 56.1%
Cc1cc(C)c(/C=C2\C(=O)Nc3ccccc32)[nH]1 [VEGF Receptor 2 Kinase Inhibitor III] | 14.1% | 30.2% | -11.5% | -25% | 2.08%
Cn1c(O)c(-c2[nH]c3ccccc3c2N=O)c2ccc(Br)cc21 [GSK-3 Inhibitor IX, Control, MeBIO] | 3.95% | 2.35% | 16% | -1.76% | -22.7%
CC(C)n1cnc2c(NCc3ccccc3O)nc(NCCCO)nc21 [Cdk Inhibitor, p35] | 20.1% | 13.4% | -6.35% | -51.8% | 14.9%
Oc1cccc(-c2nc(N3CCOCC3)c3oc4ncccc4c3n2)c1 | 22.6% | 4.53% | -18.2% | 70.3% | -7.68%
Cn1nc2c3c(cccc31)C(=O)c1ccccc1-2 [JNK Inhibitor, Negative Control] | -37.2% | -36.9% | 0.304% | 24.3% | -59.1%
O=C1c2ccccc2-c2nc3nnnn3nc21 [PDK1/Akt/Flt Dual Pathway Inhibitor] | 99% | 97.3% | -19.8% | 95.4% | 97%
NCCNc1ncc(C(N)=O)c(Nc2cccc(C(F)(F)F)c2)n1 [Syk Inhibitor II] | -0.528% | -84.2% | -1.24% | -23.5% | -12.4%
NC(=O)Nc1cc(-c2ccccc2)sc1C(N)=O [IKK-2 Inhibitor XI] | 48% | 55% | 2.01% | 19.8% | 28.6%
CC[C@H](CO)Nc1nc(NCc2ccc(-c3ccccn3)cc2)c2ncn(C(C)C)c2n1 [CR8, (R)-Isomer] | 99.5% | 98.7% | -11.2% | 96% | 96.7%
Cn1cc(C2=C(c3cn(CCCSC(=N)N)c4ccccc34)C(=O)NC2=O)c2ccccc21 | -9.32% | 35.1% | -2.42% | 48.6% | -25.7%
CC(=O)c1ccc(N2CCOCC2)cc1O [DNA-PK Inhibitor III] | 0.894% | -13.7% | -5.23% | -5.96% | -24.1%
O=c1cc(N2CCNCC2)oc2c(-c3ccccc3)cccc12 | -14.2% | -6.29% | -1.5% | 6.84% | -42.8%
CSc1nc(-c2ccnc(NC(C)c3ccccc3)c2)c(-c2ccc(F)cc2)[nH]1 (stereo not given) [p38 MAP Kinase Inhibitor III] | -9.55% | -7.6% | 10.6% | 23.1% | -65%
O=S(=O)(c1cccc2cnccc12)N1CCCNCC1 [HA 1077, Dihydrochloride] | 25.3% | 21.7% | -23.5% | 4.22% | 21.9%
COc1ccc(Cl)cc1NC(=O)Nc1cc(C)nc2ccccc12 [IGF-1R Inhibitor II] | -4.34% | -99% | -3.14% | -1.23% | -44.3%
N#Cc1c(C2CCNCC2)cc(-c2c(O)cccc2OCC2CC2)nc1N [IKK-2 Inhibitor VIII] | -23.5% | -17.9% | -4.53% | 9.43% | -39.2%
Cn1c2ccccc2c2c3c(c4c5ccccc5n(CCC#N)c4c21)CNC3=O | 50.9% | 67.2% | -8.31% | 34.5% | 72.7%
CCC(CO)Nc1nc(NCc2ccccc2)c2ncn(C(C)C)c2n1 [Roscovitine, (S)-Isomer] | -4.8% | 59.2% | 1.55% | 29.4% | -6.54%
O=C(O)C=Cc1cc(Br)c(Br)c(Br)c1Br [Casein Kinase II Inhibitor III, TBCA] | 33.8% | 27.7% | 2.78% | 2.33% | 40.6%
N#Cc1c(NC(=O)c2cccc3ccccc23)sc2c1CCCC2 [JNK Inhibitor IX] | 92% | 92.5% | 2.5% | 90.8% | 86.4%

SMILES | % inhibition of 4T1 cell number (substrate: Matrigel) | % inhibition of 4T1 cell number (substrate: gelatin) | % inhibition of 4T1 cell number [1] | % inhibition of 4T1 cell number [2] | % inhibition of 4T1 cell number (substrate: plastic)
O=C(c1ccccc1)c1ccc(N2CCOCC2)cc1O [DNA-PK Inhibitor V] | 58% | 77.4% | -6.09% | 54.5% | 92.7%
O=c1cc(N2CCOCC2)oc2c(-c3ccccc3)cccc12 | -14.7% | -77.3% | 28.2% | 17.4% | -56.8%
CC(C)(C)c1nc2c3cc[nH]c(=O)c3c3cc(F)ccc3c2[nH]1 [JAK Inhibitor I] | -23.5% | -101% | -5.54% | 20.7% | -71.6%
N#CC(c1ccnc(NCCc2cccnc2)n1)c1nc2ccccc2s1 (stereo not given) [JNK Inhibitor V] | -8.79% | 6.99% | -8.74% | 52.2% | 8.02%
O=S(=O)(c1cccc2c(I)cccc12)N1CCCNCC1 [ML-7, Hydrochloride] | 23% | 24.2% | -1.62% | 33.6% | -7.72%
O=C1NC(=O)C(c2c[nH]c3ccccc23)=C1c1c[nH]c2ccccc12 [Bisindolylmaleimide IV] | 24.5% | -65.7% | 47.8% | 17.1% | -20.6%
CCCCCCOC(=O)[C@]1(O)C[C@@H]2O[C@@]1(C)n1c3ccccc3c3c4c(c5c6ccccc6n2c5c31)C(=O)NC4 | -41.8% | -0.139% | -8.63% | 13.5% | -74.7%
COc1ccc(-c2cnc3c(-c4ccsc4)cnn3c2)cc1 [VEGF Receptor 2 Kinase Inhibitor IV] | 8.54% | 30.6% | -18.1% | 5.85% | -14.5%
N#CC(C#N)=C(N)/C(C#N)=C/c1ccc(O)cc1 | -1.44% | 52.7% | -11.6% | 11.4% | 21.1%
O=C1Nc2ccc(Br)cc2/C1=C/c1cc2c([nH]1)CCCC2 [VEGF Receptor 2 Kinase Inhibitor II] | 16.3% | -22.2% | -11.9% | -141% | 8.31%
Cc1cc2ncc(-c3ccccc3)nc2cc1C | 1.93% | 65.9% | -4.16% | 30.3% | 45.2%
COc1cc(OC)c(C=C2C(=O)Nc3ccccc32)c(OC)c1 | 85.7% | 85.1% | 86.7% | 84.2% | 70.1%
OCC(O)CCO/N=C1\C(c2c(O)[nH]c3ccccc23)=Nc2ccccc21 (stereo not given) [Indirubin Derivative E804] | -31.7% | 0.993% | -5.02% | 85.4% | 67.7%
O=C1C(Cl)=C(N2C(=O)CCC2=O)C(=O)c2ccccc21 [MEK Inhibitor II] | -30.5% | -13.5% | -5.8% | 50.2% | -66.5%
O=C1NC(=O)/C(=C/c2ccc3c(c2)OC(F)(F)O3)S1 [PI 3-Kg Inhibitor II] | 27.2% | 11.1% | 39.7% | 5.87% | 37.8%
O=c1c(O)c(-c2ccc(O)c(O)c2)oc2cc(O)c(O)c(O)c12 [Quercetagetin] | 28.5% | 52.6% | -6.29% | 36.1% | 48.4%
Fc1ccc(-c2nc3n(c2-c2ccncc2)CCS3)cc1 | 28.9% | 18.4% | -11.4% | 18.8% | 9.54%
NC(N)=NCCNS(=O)(=O)c1cccc2cnccc12 [HA 1004, Dihydrochloride] | -14.8% | -0.694% | -2.73% | -8.89% | -48.5%
CNCCNS(=O)(=O)c1cccc2cnccc12 [H-8, Dihydrochloride] | -17.7% | 25.7% | -6.96% | 30.5% | -63%
Cc1cc(Nc2nc(-c3ccccc3)nc3ccccc23)n[nH]1 [GSK-3 Inhibitor XIII] | -21.7% | -25.8% | -19% | 62.3% | -14.5%
CN[C@@H]1C[C@H]2O[C@@](C)([C@@H]1OC)n1c3ccccc3c3c4c(c5c6ccccc6n2c5c31)C(=O)N[C@H]4O | 99.4% | 99.2% | 14.1% | 88.8% | 95.5%
COc1cc2ncnc(Nc3cccc(O)c3)c2cc1OC [WHI-P180, Hydrochloride] | 35.6% | 65.6% | 9.03% | -4.63% | 37.6%
CCN(CC)C(=O)c1ccc(Nc2nc(OCC3CCCCC3)c3[nH]cnc3n2)cc1 [Cdk2 Inhibitor IV, NU6140] | -9.76% | -12.1% | -6.34% | 80.5% | 44.3%
COc1nccc(-c2c(-c3ccc(F)cc3)ncn2C2CCC(O)CC2)n1 (stereo not given) | 46.2% | 34.2% | -8.71% | -18.3% | 19.8%
c1ccc2c(-c3ccncc3)c[nH]c2c1 [Rho Kinase Inhibitor III, Rockout] | -26.4% | -33.3% | -7.01% | 37.7% | -78.9%
CC[n+]1c(/C=C/N(C)c2ccccc2)n(-c2ccccc2)c2ccc(-c3nc4ccccc4s3)cc21 [Akt Inhibitor IV] | 53.2% | 56.7% | -4.76% | 92.1% | 78.2%
COc1ccc(OC)c2c(=S)c3ccccc3[nH]c12 | -8.48% | -7.36% | -13.6% | 4.29% | -67%
